These results are taken from PubChem BioAssay.

What is called remaining activity is the signal under treatment as a percentage of the control signal. The term AC50 denotes the concentration giving half of the maximal activity seen. By viability is commonly meant a read-out of living cells in per cent, often relative to untreated cells. The IC50 is the concentration that inhibits the measured activity by half.

“And” between values parts separate entries of the source, which are not always exact repeats. Identical values can stand only once. Inconclusive results are not listed. The source made the active and inactive calls. Unless noted, no cut-off is given here; in the data, nearly all actives have AC50 up to about 26 µM.

Assay [1] deals with Aerobactin synthetase IucA (Klebsiella pneumoniae). Put plainly: inhibition of K. pneumoniae IucA enzyme – biochemical, Tocris library, absorbance (AID 1345561; call rule not given here;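 note: 100% = enzyme without compound and 0% = no enzyme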). As to conditions: purified IucA enzyme assay, absorbance (OD) read-out; stronger effect = lower value;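 tested at 8 µM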.
The nature of assay [2]: viability loss in pontine glioma line – cell-based, SU-DIPG-XVII, MIPE5.0, CellTiter-Glo, qHTS, dose response (AID 1347060).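 For AC50: cells exposed to compound for 48 hours before viability readout.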 The note with it: CellTiter-Glo ATP luminescence.
The nature of assay [3]: viability loss in pontine glioma line – cell-based, SU-DIPG-XIII, MIPE4.0, CellTiter-Glo, qHTS, dose response (AID 1347061; cut-off not given, nearly all actives have AC50 up to about 37 µM;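 note: cells exposed to compound for 48 hours before readout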). As to conditions: CellTiter-Glo ATP luminescence.
A short description of assay [4]: growth inhibition of DIPG cells – cell-based, MIPE4.0 library, CellTiter-Glo luminescence, qHTS (AID 1347066; cut-off not given, nearly all actives have AC50 up to about 30 µM;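 note: cells exposed to compound for 48 hours before readout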). As to conditions: SU-DIPG-VI viability, CellTiter-Glo ATP luminescence. Background: In ATP-based viability assays light output follows the ATP content of the culture.
Assay [5] in a line: growth inhibition of DIPG cells – cell-based, MIPE5.0 library, qHTS (AID 1347068; cut-off not given, nearly all actives have IC50 up to about 30 µM;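 for IC50: cells exposed to compound for 48 hours before viability readout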). As to conditions: SU-DIPG-XXV viability.
A short description of assay [6]: viability loss with induced miR-34 in A549 – imaging, A549 dox-inducible miR-34, nuclei and caspase counts, primary screen (AID 1347080;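 active = compounds whose cell count with miR-34 switched on is under 0.7 times the count with it off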). The note with it: A549 miR-34 inducible, Hoechst nuclei count, 48 h.
The nature of assay [7]: compounds altering HSF1 focus formation in cells – imaging, Selleck Cancer Library (AID 1347162; in the data active = plate-normalised HSF1 focus index below about 0.46). The note with it: human cells, HSF1 nuclear foci imaging, at 10 µM; SSMD: measured here: HSF1 foci SSMD mean; cell count: measured here: cell number; plate-normalised HSF1 focus index: stronger effect = lower value.
The nature of assay [8]: galactose survival enhancers in mitochondrial complex I cybrids – cell-based, galactose medium, ATP luminescence, primary screen (AID 1645843;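 active = z-score of at least 1.8 in each of two replicates, scored against plate mean and spread of sample wells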;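 note: positive z means more ATP and so rescue of galactose-driven cybrid death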). The note with it: complex I mutant cybrid cells, 72 h, stronger effect = higher value.
A short description of assay [9]: viability loss in pontine glioma line – cell-based, SU-DIPG-XIII, MIPE5.0, CellTiter-Glo, qHTS, dose response (AID 1347064; cut-off not given, nearly all actives have AC50 up to about 23 µM;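 for AC50: cells exposed to compound for 48 hours before the viability read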). As to conditions: CellTiter-Glo ATP luminescence.
Assay [10] can be described thus: JHH-DIPG-1 glioma cell viability, MIPE5.0 library, CellTiter-Glo luminescence, qHTS (AID 1347067).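 Note: cells exposed to compound for 48 hours before readout.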 As to conditions: JHH-DIPG-1 glioma viability, CellTiter-Glo ATP luminescence.
A short description of assay [11]: MELAS cybrid and Rieske KO viability enhancers – cell-based, MELAS cybrids, Rieske KO mouse fibroblasts, CellTiter-Glo, primary screen (AID 1508586;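 active = mean z-score across replicates of 1.96 or higher in either the MELAS or the Rieske mutant cell line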;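 note: z relative to plate mean and SD of compound and empty wells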). As to conditions: low glucose.
Assay [12] is described as follows: P. berghei load reduction in hepatocytes – cell-based, HepG2, luciferase luminescence, HepG2 viability, primary screen (AID 624349; in the data active = parasite load remaining mostly below about 12%, no sharp cut-off; inactive = mostly above about 10%;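 note: 100% = mean of DMSO negative control wells on the same plate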). As to conditions: P. berghei liver stage in HepG2, luciferase luminescence, concentration not given here; parasite load remaining: stronger effect = lower value; viability: measured here: HepG2 viability without parasites.
Assay [13] can be described thus: viability loss in pontine glioma line – cell-based, JHH-DIPG-1, MIPE4.0, CellTiter-Glo, qHTS, dose response (AID 1347062; cut-off not given, nearly all actives have AC50 up to about 27 µM;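 for AC50: cells exposed to compound for two days before readout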). The note with it: JHH-DIPG-1 viability, CellTiter-Glo ATP luminescence.
The nature of assay [14]: viability loss in pontine glioma line – cell-based, SU-DIPG-XXV, MIPE5.0, CellTiter-Glo, qHTS, dose response (AID 1347065).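 Note: cells exposed to compound for 48 hours before ATP readout.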 As to conditions: CellTiter-Glo ATP luminescence.
Where [15] appears, read: stronger effect = lower value, cell number ratio, induced over uninduced.
The mark [16] stands for this setting: measured here: relative caspase fold change +Dox/-Dox.
[17] abbreviates: measured here: total cells with miR-34 induction, stronger effect = lower value.
[18] abbreviates: measured here: total cells without miR-34 induction.
[19] abbreviates: MELAS cybrid survival, CellTiter-Glo 48 h, stronger effect = higher value.
Setting [20] is: Rieske KO mouse fibroblast survival, CellTiter-Glo 72 h.

With `CCOc1cc(C(=O)Nc2ccc(Cl)c(-c3nc4ccccc4[nH]3)c2)cc(OCC)c1OCC`, in assay [1], the remaining activity is 119% (inactive). Besides, the result in [2], in [4] and in assay [5] was inactive. In addition, the AC50 in [3] is 10.5 µM (active). Also, the fold change was 0.991 (inactive) in assay [6] (setting [15]) and 0.843 in assay [6] (setting [16]). Besides, the cell count in assay [6] (setting [17]) turned out to be 5960; in [6] (setting [18]), 6020; in [7] it was 6790. Moreover, in [7], the SSMD came to 4.38. The plate-normalised HSF1 focus index in assay [7] was 1.26 (inactive). In addition, the z-score in [8] is 0.375 (inactive).

As to `CCN(CC)CCCC(C)Nc1nc(C)cc(Nc2ccc3nc(C)cc(N)c3c2)n1` (centres undefined), the remaining activity in assay [1] is 104% (inactive). Besides, the result in [2], in [3], in [9], in assay [4], in assay [10] and in assay [5] was inactive. The fold change in assay [6] (setting [15]) is 0.97 (inactive) and 0.925 (inactive); in assay [6] (setting [16]) it was 0.421 and 1.06. The cell count is 7920 and 8660 in [6] (setting [17]); 8160 and 9370 in assay [6] (setting [18]); 7010 in assay [7]. For the same molecule, in [7], the SSMD is 3.48. Moreover, the plate-normalised HSF1 focus index in assay [7] was 1.21 (inactive). Besides, the z-score in assay [11] (setting [19]) was -0.488 (inactive); in assay [11] (setting [20]), -2.27; in [8] it was 2.71 (active).

Consider `Nc1ncnc2nc(-c3ccc(N4CCOCC4)nc3)cc(-c3cccc(Br)c3)c12`, for which the parasite load remaining in assay [12] is 57.8% (inactive). Further, the viability in assay [12] was 155%. The remaining activity in assay [1] is 93.4% (inactive). In addition, the molecule was called inactive in assay [2], in assay [13], in assay [9] and in assay [10]. The fold change in [6] (setting [15]) is 0.949 (inactive); in assay [6] (setting [16]), 1.03. In addition, the cell count in [6] (setting [17]) turned out to be 7250; in assay [6] (setting [18]), 7640. The z-score in [8] is 2.27 (active).

For `CC[C@H](NC(C)C)[C@H](O)c1ccc(O)c2[nH]c(=O)ccc12`, the parasite load remaining in [12] is 42.5% (inactive). Further, in [12], the viability was found to be 102%. Also, the remaining activity in [1] was 95.2% (inactive). In addition, the call in assay [2], in assay [3], in assay [13], in assay [14], in [4] and in assay [10] was inactive. Moreover, the fold change in assay [6] (setting [15]) is 0.929 (inactive) and 0.941 (inactive); in [6] (setting [16]) it was 0.691 and 1.28. Further, the cell count was 8730 and 10200 in assay [6] (setting [17]); 9400 and 10800 in assay [6] (setting [18]). Further, the z-score is -0.163 (inactive) in assay [11] (setting [19]); -0.0411 in assay [11] (setting [20]); 0.095 (inactive) and 0.72 (inactive) in [8].

Turning to `COc1cc(OC)c(NC(=O)Nc2cc(C)on2)cc1Cl`, in assay [1], the remaining activity is 101% (inactive). In addition, the molecule was classed as inactive in [2], in assay [3], in assay [13], in assay [9], in [14] and in assay [4]. The result in [10] was inactive. Also, the fold change in assay [6] (setting [15]) is 0.801 (inactive) and 0.945 (inactive); in assay [6] (setting [16]) it was 0.762 and 1.52. In addition, the cell count in assay [6] (setting [17]) is 8290 and 9250; in assay [6] (setting [18]), 10400 and 9800. Further, the z-score in assay [11] (setting [19]) is -0.366 (inactive); in [11] (setting [20]) it was 1.34; in assay [8] it was 1.75 (inactive).

As for `CN1C(=O)C(Cc2c[nH]c3ccccc23)NC1=S` (centres undefined), in [12], the parasite load remaining was 48.6% (inactive). In addition, the viability in assay [12] is 96.5%. Also, the remaining activity in assay [1] was 89.8% (inactive). For the same molecule, the molecule was classed as inactive in [2], in [3], in [13], in [9], in [14] and in [4]. Also, the call in [10] and in assay [5] was inactive. The fold change in assay [6] (setting [15]) was 0.887 (inactive) and 0.965 (inactive); in assay [6] (setting [16]), 0.523 and 1.02. In addition, the cell count in assay [6] (setting [17]) is 7790 and 8210; in [6] (setting [18]), 8780 and 8510; in assay [7], 7350. This molecule displayed an SSMD in [7] of 1.64. Also, the plate-normalised HSF1 focus index in [7] was 1.1 (inactive). The z-score was -0.333 (inactive) in [11] (setting [19]), 0.34 in assay [11] (setting [20]) and 0.03 (inactive) in assay [8].

On to `COc1nccc(-c2c(-c3ccc(F)cc3)ncn2C2CCC(O)CC2)n1` (centres undefined), for which the parasite load remaining in [12] was 41% (inactive). The viability in assay [12] came to 82.3%. Also, the remaining activity in [1] was 92.5% (inactive). For the same molecule, the outcome in assay [2], in assay [3], in assay [13], in assay [4], in assay [10] and in assay [5] was inactive. Moreover, the figures for the fold change in assay [6] (setting [15]) and in assay [6] (setting [16]) were 0.979 (inactive) and 0.79, respectively. In addition, the cell count in assay [6] (setting [17]) is 6910; in assay [6] (setting [18]) it was 7050. Moreover, the z-score in assay [8] is 0.59 (inactive).

Turning to `Cc1cc(NC(=O)Nc2ccc(N(C)C)cc2)c2cc(F)cc(F)c2n1`, the remaining activity in assay [1] is 98.2% (inactive). Besides, the outcome in [2], in assay [3], in assay [13], in assay [9], in [4] and in assay [10] was inactive. For the same molecule, the result in [5] was inactive. Further, the fold change in assay [6] (setting [15]) is 0.902 (inactive) and 0.887 (inactive); in [6] (setting [16]), 0.91 and 0.717. Further, the cell count in assay [6] (setting [17]) was 6380 and 7970; in assay [6] (setting [18]) it was 7070 and 8990. Moreover, the z-score was 1.11 (inactive) in [11] (setting [19]), -0.687 in assay [11] (setting [20]) and -0.32 (inactive) in assay [8].

Turning to `Cc1ccc(/C=N/NC(=O)c2ccccc2Oc2ccccc2)o1`, the remaining activity in [1] was 79% (inactive). For the same molecule, the result in assay [2], in [13], in assay [14], in [4], in [10] and in [5] was inactive. Moreover, the fold change in [6] (setting [15]) is 0.862 (inactive); in [6] (setting [16]), 1.34. Besides, the cell count in [6] (setting [17]) was determined as 7340; in assay [6] (setting [18]), 8520. The z-score in [8] was -0.2 (inactive).

In the case of `O=Nc1c(-c2c(O)[nH]c3cc(Br)ccc23)[nH]c2ccccc12`, in assay [12], the parasite load remaining is 17.4% (inactive). In [12], the viability was 92.7%. The remaining activity in [1] is 107% (inactive). Also, the AC50 in assay [2] is 8.33 µM (active); in [13] it was 20.9 µM (active); in assay [9] it was 14.8 µM (active); in assay [14], 7.42 µM (active); in assay [4], 20.9 µM (active); in [10], 14.8 µM (active). Moreover, the call in [3] was inactive. Also, in [5], the IC50 is 10.5 µM (active). Besides, the z-score in [11] (setting [19]) is -0.015 (inactive); in [11] (setting [20]), 1.62; in [8] it was -1.29 (inactive) and -0.705 (inactive).

In the case of `COc1ccc(CCN(C)CCCOc2ccc(S(=O)(=O)c3c(C(C)C)c4ccccc4n3C)cc2)cc1OC`, the remaining activity in assay [1] is 115% (inactive). In addition, the AC50 in assay [2] is 18.6 µM (active); in assay [9], 23.5 µM (active); in [14], 9.34 µM (active); in [10], 10.5 µM (active). In [4], the molecule was classed as inactive. For the same molecule, the fold change in [6] (setting [15]) is 1.02 (inactive); in assay [6] (setting [16]), 0.864. Also, the cell count in [6] (setting [17]) came to 222; in assay [6] (setting [18]), 219; in assay [7], 5740. This molecule showed an SSMD in [7] of -4.23. Also, the plate-normalised HSF1 focus index in assay [7] was 0.749 (inactive). Also, the z-score in assay [8] was -1.04 (inactive).

As for `O=C1NC(=O)C(c2ccccc2[N+](=O)[O-])=C1Nc1ccc(O)c(Cl)c1`, the remaining activity in assay [1] is 112% (inactive). Moreover, the call in assay [2], in assay [3], in assay [13], in assay [9], in assay [10] and in assay [5] was inactive. The fold change in [6] (setting [15]) is 1 (inactive) and 1.09 (inactive) and 0.982 (inactive). The z-score was -0.406 (inactive) in assay [11] (setting [19]); 0.723 in assay [11] (setting [20]); 1.65 (inactive) and 0.35 (inactive) in [8].
